The structures appear in SMILES notation. Hit rate of the full screen: of about 2,400 compounds, about 40 (2%) were called active. Another 1% or so got no clear call; they are omitted.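 The calls were made as follows: active = inhibition at or above 60%; inconclusive = inhibition from 0% up to below 60%; inactive = no inhibition observed.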 The entries come from a sample that favours actives as a whole.

The experiment can be described thus: qHTS Assay for Small Molecule Inhibitors of Mitochondrial Division or Activators of Mitochondrial Fusion: Hit Validation in Malachite Green Assay.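 As to inhibition: plate controls were DMSO wells with GTPase for no effect and protein-free buffer wells for full effect.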 To be noted: purified GTPase, malachite green phosphate release, A650; hits give high values. The text has this:
The budding yeast S. cerevisiae is a powerful system to study mitochondrial fusion. Unlike other organisms, yeast cells without functional mitochondrial DNA (mtDNA) can be propagated and studied as long as they maintain a mitochondrial compartment and are provided with a fermentable carbon source. When mitochondrial fusion is blocked in yeast, mitochondrial tubules rapidly fragment and division continues unopposed. Under conditions where fusion is compromised in mammalian cells, nearly identical changes in mitochondrial structure have been observed. Thus, these findings indicate that steady state mitochondrial structure in cells is a characteristic and specific indicator of fusion activity. Mounting evidence has pointed to a connection between mitochondrial dynamics and apoptosis in mammalian cells. These studies indicate that in mammalian cells mitochondrial dynamics are more integrated into cellular processes than in yeast cells and have evolved not only to distribute the organelle but also to aid in the regulation of cellular homeostasis. Mitochondrial fusion proteins attenuate apoptosis by inhibiting the release of cytochrome c from mitochondria, in part by controlling cristae structures. Thus, small molecules that inhibit mitochondrial fusion may promote apoptosis and potentially act as novel chemotherapeutics and stimulation of apoptosis has become an attractive target of anti-cancer therapies. To identify inhibitors of mitochondrial division, we exploit the growth phenotypes of mitochondrial fusion-defective mutants. The temperature sensitive fusion alleles, such as fzo1-1 and mgm1-5, cause mitochondrial membranes to fragment in cells under non-permissive conditions and cells lose mtDNA, and are unable to grow in the presence of non-fermentable carbon source glycerol. Inhibiting mitochondrial division rescues growth. The hits were tested by the assay provider in a malachite green assay. NIH Chemical Genomics Center [NCGC] NIH Molecular Libraries Probe Production Centers Network [MLPCN] MLPCN Grant: MH081279 Assay Submitter (PI): Jodi M. Nunnari
Malachite Green Reagent Malachite Green carbinol base- Aldrich 229105 Ammonium molybdate - Sigma A7302 For 100 mL Malachite Green reagent in 1N HCl 16 mL conc. HCL + 32 mL H20 = 48 mL 4N HCl 34 mg malachite green base into 40 mL 1N HCl (10 mL 4N HCl + 30 mL H20) 1 g ammonium molybdate in 15 mL 4N HCl Mix Solutions together. Bring up to […] with H2O. Filter using a 0.2 um tissue culture filter unit (has plastic bottle attached) store at 4 masculine C. (Avoid Glassware/Plastics washed in detergent. Mix solutions in 50 mL conical vials.) For 20 uL reaction volume 1.0 uL Test Drug or DMSO: Added first to each well […]: 25 mM Hepes/Pipes pH 7.0 (H/P) 2.0 uL: 50 mM MgCl2 (final 5mM) 2.32 uL: 1 M NaCl (with contributing protein salt, Final = 150mM) 13.4 uL per reaction. Can be mixed in larger volume (Mini Master Mix) 1.6 uL: Protein 7.5 uM or Protein Freezing Buffer. (Final = 0.6uM) After Protein Added to mini Master Mix, 15ul Total Master Mix added to each well with drug. 4 uL: 500 uM GTP (Final = 100uM), Dilute with 25 mM H/P, store on ice. 20 uL Total Volume Make Master Mix: (Calculate desired reactions and add a few for multi-channel pipetting volume). Multiply the number of desired reactions by 13.4 uL for total Mini Master volume. Multiply the number of desired reactions by 1.6 uL for total Protein volume. Mix, and keep on ice until added to wells. Add 15 uL of Master Mix to each reaction well, incubate with drug for 10 min. For Positive (No Drug) controls add 15 uL Master Mix to wells with only 1 uL DMSO. Make PFB (Protein Freezing Buffer) (no Protein) Master Mix. Multiply the number of desired reactions by 13.4 uL for total Mini Master volume. Multiply the number of desired reactions by 1.6 uL for total PFB volume. Mix, and keep on ice until added to wells Add 10 uL of PFBMaster Mix to each Phosphate Standards well, and 15 uL to each negative control well with DMSO. […]
Background: Quantitative high-throughput screening tests each substance at several concentrations.
In general, inhibition refers to the drop in the measured response relative to a control, in per cent. Consider `C=CCc1cc2c(oc(=O)c3ccccc32)c(C)c1O`, for which the inhibition result is “inactive”.

For the compound `Cc1ccc(C(=O)c2c(NC(=O)c3ccccc3C)sc(C)c2C)cc1`, the inhibition entry is “inactive”.

For `CCOC(=O)c1c(NC(=O)COc2ccccc2F)sc2c1CC(C)(C)NC2(C)C`, the inhibition result is “inactive”.

As to `COc1cc2c(c(OC)c1OC)-c1c(cc3c(c1O)OCO3)C[C@@H](C)[C@@H](C)C2`, the inhibition result is “inactive”.

Consider `COc1cccc(COc2ccc3ccc(=O)oc3c2)c1`, for which the inhibition result was “inactive”.

In the case of `O=C(Nc1ccccc1O)c1c(O)c2c([nH]c1=O)CCCC2`, the inhibition entry was “inactive”.

With `O=C(Nc1nc(-c2ccncc2)cs1)C1c2ccccc2Oc2ccccc21`, the inhibition entry is “inactive”.

Take `c1ccc(C(c2ccccc2)N2CCN(Cc3nnnn3C3CCCC3)CC2)cc1`: the inhibition entry is “inactive”.

For the compound `CC(=O)Nc1ccc(O)c(-c2nc3ccccc3s2)c1`, the inhibition result was “inactive”.

In the case of `CCC(CC)C(=O)Nc1cc(C(=O)OC)ccc1C(=O)OC`, the inhibition result was “inactive”.

On to `Cc1ccc(C)c(/C=C/C(=O)c2ccccc(=O)c2O)c1`, for which the inhibition was 73.2% (active).

On to `CCCc1ccc(-c2csc(NC(=O)C3=COCCO3)n2)cc1`, for which the inhibition entry is “inactive”.

Take `CC(CCc1ccccc1)NC(=O)/C=C/c1ccc(F)cc1` (stereo not drawn): the inhibition entry was “inactive”.

As to `CC(=O)Nc1cccc(C(=O)/C=C/c2ccc(Br)cc2)c1`, the inhibition entry is “inactive”.

For `O=C(O)c1ccccc1CSc1nc2ccccc2n1Cc1ccccc1C(=O)O`, the inhibition entry was “inactive”.

In the case of `O=C(COc1ccccc1-c1ccccc1)NCc1cccc(Cl)c1`, the inhibition entry was “inactive”.

As to `Cc1c(/C=N\NC(=O)C2COc3ccc(C(C)(C)C)cc3O2)c2ccccc2n1C` (stereo not drawn), the inhibition entry was “inactive”.

Regarding `CCNC(=O)c1ccccc1CCc1ccccc1`, the inhibition entry was “inactive”.

For `COc1ccccc1C1CC(c2ccc(Br)cc2)=NN1C(=O)c1cccnc1` (stereo not drawn), the inhibition result is “inactive”.

For the compound `COc1ccc(-c2nnc(NC(=O)c3ccc(F)cc3)o2)cc1`, the inhibition was 63.4% (active).

Consider `COc1ccc(N=Nc2nc(-c3ccccc3)c(-c3ccccc3)[nH]2)cc1`, for which the inhibition result is “inactive”.

For `Cc1ccc2nnn(Cc3cccc(C(C)(C)C)c3O)c2c1`, the inhibition entry was “inactive”.

In the case of `O=C(Nc1nnc(-c2ccco2)o1)c1ccc2ccccc2c1`, the inhibition is 60.5% (active).

Regarding `O=c1c2cc(N3CCOCC3)ccc2[nH]c(=S)n1CCc1ccccc1`, the inhibition result is “inactive”.

The values are drawn from PubChem BioAssay AID602289 (National Center for Advancing Translational Sciences (NCATS), 2012).
